Assay results: PubChem BioAssay
The source made the active and inactive calls. Rule as the data show it, unless noted: active = inhibition above about 30%; inactive = the rest.

How the values were obtained:
[1] = molecular target: Nuclear receptor coactivator 3 (Homo sapiens) (UniProt Q9Y6Q9); assay: NCOA3 GAL4-fusion reporter inhibition – cell-based, luminescence, quadruplicate, confirmation (AID 588792;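 active = mean inhibition over 43.08%, the solvent-only control mean plus 3 SD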;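 also: 0% = DMSO treated cells and 100% = gossypol at 36 µM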); conditions: HEK293 GAL4-SRC3 luciferase reporter, at 3.6 µM, active compounds read high
Nuclear receptor coactivator 3 (Homo sapiens), sequence (Q9Y6Q9 whole entry, looked up, the tested form may be a part): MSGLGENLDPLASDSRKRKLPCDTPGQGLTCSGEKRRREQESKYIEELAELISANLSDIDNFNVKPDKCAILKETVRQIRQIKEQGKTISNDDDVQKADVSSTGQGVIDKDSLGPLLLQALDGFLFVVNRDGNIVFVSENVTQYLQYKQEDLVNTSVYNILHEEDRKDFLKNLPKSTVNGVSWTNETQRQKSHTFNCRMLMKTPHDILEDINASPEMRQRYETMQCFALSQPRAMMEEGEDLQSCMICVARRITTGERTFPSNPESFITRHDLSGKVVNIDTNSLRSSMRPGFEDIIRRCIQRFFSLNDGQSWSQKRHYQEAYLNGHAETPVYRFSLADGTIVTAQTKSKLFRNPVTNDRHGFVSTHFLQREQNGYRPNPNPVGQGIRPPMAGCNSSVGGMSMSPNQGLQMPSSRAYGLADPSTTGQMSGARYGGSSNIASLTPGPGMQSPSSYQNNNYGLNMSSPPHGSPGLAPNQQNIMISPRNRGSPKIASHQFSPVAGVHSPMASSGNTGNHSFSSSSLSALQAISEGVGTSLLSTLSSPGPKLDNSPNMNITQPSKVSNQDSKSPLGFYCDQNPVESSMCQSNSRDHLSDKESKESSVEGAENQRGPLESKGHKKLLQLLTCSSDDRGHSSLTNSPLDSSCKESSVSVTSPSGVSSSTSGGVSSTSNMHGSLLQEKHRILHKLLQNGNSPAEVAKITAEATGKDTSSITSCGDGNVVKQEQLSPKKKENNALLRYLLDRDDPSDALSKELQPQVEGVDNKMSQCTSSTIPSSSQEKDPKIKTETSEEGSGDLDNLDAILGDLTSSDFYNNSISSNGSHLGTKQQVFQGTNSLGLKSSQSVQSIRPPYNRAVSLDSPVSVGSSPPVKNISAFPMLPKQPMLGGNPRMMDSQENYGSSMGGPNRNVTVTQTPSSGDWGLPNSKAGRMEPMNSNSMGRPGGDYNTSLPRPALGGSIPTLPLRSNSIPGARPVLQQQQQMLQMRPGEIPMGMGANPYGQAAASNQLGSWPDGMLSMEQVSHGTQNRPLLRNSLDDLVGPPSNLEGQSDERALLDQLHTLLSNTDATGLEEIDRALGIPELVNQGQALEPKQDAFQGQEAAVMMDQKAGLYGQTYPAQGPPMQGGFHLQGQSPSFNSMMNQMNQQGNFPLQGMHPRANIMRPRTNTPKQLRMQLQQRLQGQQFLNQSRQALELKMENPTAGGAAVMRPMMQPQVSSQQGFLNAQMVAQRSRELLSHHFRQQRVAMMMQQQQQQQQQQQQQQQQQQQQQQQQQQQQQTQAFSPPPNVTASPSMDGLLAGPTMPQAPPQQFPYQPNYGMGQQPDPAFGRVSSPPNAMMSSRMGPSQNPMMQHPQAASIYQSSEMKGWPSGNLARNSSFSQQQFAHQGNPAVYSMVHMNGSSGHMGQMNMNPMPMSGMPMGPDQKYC

[2] = test system: transactivating tegument protein VP16 (Human herpesvirus 1), Gal4-VP16 luciferase reporter; assay: repression of VP16-driven luciferase reporter – cell-based, luminescence, high throughput, counter-screen for SRC3 inhibitor project (AID 588794); conditions: mammalian cells, at 3.6 µM, active compounds read high
[3] = StAR promoter reporter inhibitors, counter-screen for LRH-1 inverse agonist project, cell-based, luminescence, high throughput (AID 651611; in the data active = inhibition above about 28%); conditions: StAR promoter luciferase reporter counterscreen, at 3.6 µM, active compounds read high
[4] = molecular target: Nuclear receptor subfamily 5 group A member 2 (Homo sapiens) (UniProt O00482); assay: NR5A2 activity suppression in reporter cells – cell-based, luminescence, confirmation (AID 651613; in the data active = inhibition above about 42%;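 also: HEK293T cells co-transfected with LRH-1 and StAR promoter luciferase reporter; 0% = vehicle wells and 100% = parental cells lacking receptor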); conditions: cell-based LRH-1 luciferase reporter, inverse agonism; at 3.6 µM; active compounds read high
Nuclear receptor subfamily 5 group A member 2 (Homo sapiens), sequence (O00482 whole entry, looked up): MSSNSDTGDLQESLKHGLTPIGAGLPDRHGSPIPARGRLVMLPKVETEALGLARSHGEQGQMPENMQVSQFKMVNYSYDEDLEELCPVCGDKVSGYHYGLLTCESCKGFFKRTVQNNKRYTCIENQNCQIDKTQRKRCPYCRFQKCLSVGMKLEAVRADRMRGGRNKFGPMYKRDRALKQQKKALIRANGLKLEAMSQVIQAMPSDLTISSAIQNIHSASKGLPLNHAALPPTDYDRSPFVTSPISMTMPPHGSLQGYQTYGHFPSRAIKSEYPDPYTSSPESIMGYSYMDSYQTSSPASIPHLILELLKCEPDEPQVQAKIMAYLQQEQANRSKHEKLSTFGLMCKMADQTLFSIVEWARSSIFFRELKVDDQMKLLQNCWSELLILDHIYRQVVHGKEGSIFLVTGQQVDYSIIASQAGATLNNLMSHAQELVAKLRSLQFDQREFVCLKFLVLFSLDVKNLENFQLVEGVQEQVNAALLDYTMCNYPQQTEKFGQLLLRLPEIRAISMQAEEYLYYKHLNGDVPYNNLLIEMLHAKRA

[5] = molecular target: Steroidogenic factor 1 (Homo sapiens) (UniProt Q13285); assay: inverse agonism at SF1 nuclear receptor – cell-based, luminescence, high throughput, counter-screen for LRH-1 inverse agonist project (AID 651614; in the data active = inhibition above about 44%;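 also: cells cotransfected with StAR promoter reporter and SF1 expression vector; 0% = vehicle on cells with receptor and 100% = vehicle on cells lacking receptor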); conditions: cell-based SF1 luciferase reporter, at 3.6 µM, active compounds read high
Steroidogenic factor 1 (Homo sapiens), sequence (Q13285 whole entry, looked up, the tested form may be a part): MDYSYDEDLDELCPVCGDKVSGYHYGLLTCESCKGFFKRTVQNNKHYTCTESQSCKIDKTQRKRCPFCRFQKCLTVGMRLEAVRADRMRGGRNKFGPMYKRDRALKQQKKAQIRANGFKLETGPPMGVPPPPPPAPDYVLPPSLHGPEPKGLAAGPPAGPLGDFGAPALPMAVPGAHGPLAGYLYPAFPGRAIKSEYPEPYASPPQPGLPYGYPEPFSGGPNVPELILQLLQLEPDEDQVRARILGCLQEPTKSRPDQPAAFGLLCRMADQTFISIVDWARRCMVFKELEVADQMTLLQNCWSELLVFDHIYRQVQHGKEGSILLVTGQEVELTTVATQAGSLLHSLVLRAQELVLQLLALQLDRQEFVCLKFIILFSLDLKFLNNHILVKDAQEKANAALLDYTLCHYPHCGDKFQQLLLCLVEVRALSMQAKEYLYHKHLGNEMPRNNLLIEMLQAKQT

[6] = compounds suppressing VP16-driven luciferase signal – cell-based, luminescence, high throughput, counter-screen for LRH-1 inverse agonist project (AID 651615; in the data active = inhibition above about 33%); conditions: Gal4-VP16 luciferase reporter cells, at 3.6 µM, active compounds read high
[7] = test system: transactivating tegument protein VP16 (Human herpesvirus 1); assay: compounds suppressing VP16-driven luciferase signal – cell-based, luminescence, single concentration, counter-screen for SRC2 inhibitor project (AID 652007; in the data active = inhibition above about 36%); conditions: cell-based VP16 transactivation luciferase reporter, at 8.9 µM, active compounds read high
[8] = molecular target: Nuclear receptor coactivator 2 (Homo sapiens) (UniProt Q15596); assay: inhibition of GAL4-SRC2 driven luciferase expression – cell-based, luminescence, HEK293, triplicate, confirmation (AID 652008;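 active = mean inhibition above 46.5%, the solvent-only control mean plus 3 SD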;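 also: 0% = DMSO-treated cells and 100% = Gossypol at 36 µM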); conditions: HEK293 GAL4-SRC2 luciferase reporter, at 8.9 µM, active compounds read high
Nuclear receptor coactivator 2 (Homo sapiens), sequence (Q15596 whole entry, looked up, the tested form may be a part): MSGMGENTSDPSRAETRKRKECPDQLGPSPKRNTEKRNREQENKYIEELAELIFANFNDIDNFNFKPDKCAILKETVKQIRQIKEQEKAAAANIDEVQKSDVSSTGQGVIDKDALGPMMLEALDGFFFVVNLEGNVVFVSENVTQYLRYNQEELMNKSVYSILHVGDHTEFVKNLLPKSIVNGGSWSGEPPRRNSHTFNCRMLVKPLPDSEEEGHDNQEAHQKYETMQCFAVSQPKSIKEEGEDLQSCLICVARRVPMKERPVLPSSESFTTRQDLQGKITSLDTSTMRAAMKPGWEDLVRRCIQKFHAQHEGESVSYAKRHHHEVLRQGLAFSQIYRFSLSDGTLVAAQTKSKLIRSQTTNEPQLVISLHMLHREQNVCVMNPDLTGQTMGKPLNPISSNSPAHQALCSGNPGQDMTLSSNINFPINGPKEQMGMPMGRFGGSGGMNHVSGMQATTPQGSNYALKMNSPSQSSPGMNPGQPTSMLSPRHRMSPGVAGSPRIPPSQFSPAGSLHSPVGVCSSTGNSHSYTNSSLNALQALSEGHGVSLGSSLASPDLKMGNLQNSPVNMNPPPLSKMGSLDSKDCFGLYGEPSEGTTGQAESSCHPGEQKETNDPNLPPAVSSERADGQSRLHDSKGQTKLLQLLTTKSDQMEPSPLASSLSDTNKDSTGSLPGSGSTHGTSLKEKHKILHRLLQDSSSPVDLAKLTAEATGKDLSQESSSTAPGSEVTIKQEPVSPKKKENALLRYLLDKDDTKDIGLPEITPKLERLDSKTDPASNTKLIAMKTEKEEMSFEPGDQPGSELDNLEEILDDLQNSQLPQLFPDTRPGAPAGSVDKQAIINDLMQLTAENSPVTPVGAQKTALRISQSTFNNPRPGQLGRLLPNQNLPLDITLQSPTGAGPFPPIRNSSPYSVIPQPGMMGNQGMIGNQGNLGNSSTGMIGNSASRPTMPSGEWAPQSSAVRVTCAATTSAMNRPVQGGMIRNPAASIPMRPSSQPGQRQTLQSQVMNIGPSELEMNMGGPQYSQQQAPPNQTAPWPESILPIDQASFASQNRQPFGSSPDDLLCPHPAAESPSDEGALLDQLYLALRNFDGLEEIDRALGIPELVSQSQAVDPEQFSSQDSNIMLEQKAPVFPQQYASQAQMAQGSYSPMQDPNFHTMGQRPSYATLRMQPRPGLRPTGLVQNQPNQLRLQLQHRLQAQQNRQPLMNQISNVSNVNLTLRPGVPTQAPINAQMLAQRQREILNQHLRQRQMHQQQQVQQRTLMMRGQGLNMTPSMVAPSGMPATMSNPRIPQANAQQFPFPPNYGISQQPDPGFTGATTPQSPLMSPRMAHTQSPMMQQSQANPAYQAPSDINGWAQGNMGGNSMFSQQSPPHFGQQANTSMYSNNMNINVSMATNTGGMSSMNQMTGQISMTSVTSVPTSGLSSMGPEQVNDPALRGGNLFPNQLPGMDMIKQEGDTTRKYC

SMILES | inhibition [1] | inhibition [2] | inhibition [3] | inhibition [4] | inhibition [5] | inhibition [6] | inhibition [7] | inhibition [8]
CC(=O)c1c(C)[nH]c(C(=O)OCC(=O)Nc2ccc(Cl)cc2[N+](=O)[O-])c1C | 9.25% (inactive) | 38% (active) | 22% (inactive) | 59.6% (active) | 62.2% (active) | 54.5% (active) | – | –
CCCOc1ccc(Br)cc1CSC(=N)N | 17.9% (inactive) | 33.3% (active) | 9.34% (inactive) | 102% (active) | 53.8% (active) | 83.7% (active) | – | –
Cc1ccc(OCCN2CCN(c3ncnc4sc(C)c(C)c34)CC2)cc1 | 4.63% (inactive) | 39.1% (active) | 34.8% (active) | 56.1% (active) | 61.3% (active) | 53.9% (active) | – | –
COc1cc(/C=C/C(=O)c2ccc(C)cc2)ccc1OCC#N | 31.2% (inactive) | 41.2% (active) | 23.6% (inactive) | 29.3% (inactive) | 36.5% (inactive) | 44.4% (active) | 28% (inactive) | 29.4% (inactive)
Cn1nccc1C(=O)NC1CCCc2c1cnn2-c1ccc(C(C)(C)C)cc1 (stereo unspecified) | 15% (inactive) | 49.3% (active) | 42.5% (active) | 63.5% (active) | 69.7% (active) | 58.2% (active) | – | –
CC(=O)c1cn(CC(=O)Nc2ccc(C)cc2C)c2ccccc12 | 11.1% (inactive) | 28.2% (inactive) | 11.3% (inactive) | 71.5% (active) | 64.5% (active) | 47.4% (active) | – | –
O=C(OCC12CC3CC(CC(C3)C1)C2)c1ccc(NCc2cc(O)ccc2O)cc1 | 88.3% (active) | 47.5% (active) | 48.6% (active) | 56.9% (active) | 67.2% (active) | 72.7% (active) | 97% (active) | 96.5% (active)
